Results published in PubChem BioAssay AID652054 (National Center for Advancing Translational Sciences (NCATS), 2013).
Out of some 360,000 compounds screened, about 9,100 (2.5%) were called active. Another 4% or so got no clear call; they are omitted. Rule as the data show it: active = max response below about -50%; inconclusive = no clear call, values can overlap the other calls; inactive = above that. The sample as a whole holds a higher share of actives than the screen did.

These compounds were tested against D(3) dopamine receptor (Homo sapiens) (UniProt P35462) (assay: qHTS of D3 Dopamine Receptor Antagonist: qHTS). Conditions: D3R cells, DiscoveRx beta-arrestin luminescence, antagonist mode; hits give low values.
Outline: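 Cells plated overnight at 1500 cells/well, then exposed to library compounds with dopamine controls for 90 minutes at 37 degrees C. DiscoveRx reagent added for 30–60 minutes at room temperature; luminescence read, quantitative HTS format.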
% is scaled to controls: 0 for no effect and ±100 for the full control effect.

Chain of D(3) dopamine receptor (Homo sapiens) (P35462 whole entry, looked up): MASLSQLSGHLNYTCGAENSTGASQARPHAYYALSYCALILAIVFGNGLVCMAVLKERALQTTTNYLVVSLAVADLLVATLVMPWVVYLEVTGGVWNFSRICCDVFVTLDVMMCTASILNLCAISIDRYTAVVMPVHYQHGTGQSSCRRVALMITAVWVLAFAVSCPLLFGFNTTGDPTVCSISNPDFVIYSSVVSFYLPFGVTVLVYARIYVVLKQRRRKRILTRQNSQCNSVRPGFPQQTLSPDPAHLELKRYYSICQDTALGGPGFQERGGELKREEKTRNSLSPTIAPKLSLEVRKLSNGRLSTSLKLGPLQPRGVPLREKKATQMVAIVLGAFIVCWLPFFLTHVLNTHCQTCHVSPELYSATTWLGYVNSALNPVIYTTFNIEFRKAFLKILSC

| Compound | max response, negative = inhibition |
| --- | --- |
| COc1cccc(CC2(CO)CCCN(Cc3ccc(OC(F)F)cc3)C2)c1 (stereo unspecified) | 8.8% (inactive) |
| COc1ccc(-c2cc(=O)oc3cc(OCC(=O)N(C)C4CCS(=O)(=O)C4)ccc23)cc1 (stereo unspecified) | -51.8% (active) |
| CCCCCCCCN1C(=O)[C@H](CC(=O)NCc2cccc3ccccc23)C[C@@]2(C(=O)OC)CCCCC=C12 | 10.6% (inactive) |
| OC[C@@H]1CN(Cc2ccc3c(c2)OCO3)C[C@H](n2cnc3c(NCc4ccco4)ncnc32)O1 | -5.45% (inactive) |
| CN(C)CCN1CCN(c2cc(-c3cccc(Cl)c3)nc3ccnn23)CC1 | -22% (inactive) |
| Cc1nc(C(F)(F)F)ccc1C(=O)N1CCC1(C)C(=O)NS(=O)(=O)c1ccccc1Cl (stereo unspecified) | -15.5% (inactive) |
| O=C(CNC(=O)N1CC(=O)Nc2ccccc21)Nc1ccc(Br)cc1F | 0% (inactive) |
| O=C1NC(O)CCN1C1CC(O)C(CO)O1 (stereo unspecified) | 11% (inactive) |
| CC(Nc1nc(N2CCN(CCO)CC2)nc2ccccc12)c1ccccc1 (stereo unspecified) | 0% (inactive) |
| COc1ccc(-c2ccc(CN3C(C(C)C)C(=O)N(Cc4cn(CC5CCCCC5)nn4)CCS3(=O)=O)cc2)cn1 (stereo unspecified) | 14.3% (inactive) |
| Cc1ccc(NC(=S)N(CCCN2CCC(C)CC2)Cc2ccco2)cc1 | -63.3% (active) |
| CN(Cc1ccccc1)Cc1ccccc1F | -76.7% (active) |
| COc1cccc(CN(C)CC(O)COC(c2ccccc2)c2ccccc2C)c1 (stereo unspecified) | -10.2% (inactive) |
| Cn1c(C(=O)NCCCN2CCCCC2)cc2sccc21 | -17.4% (inactive) |
| CC(C)(C)c1ccc(C(=O)NNC(=O)Cc2ccccc2)cc1 | -17.8% (inactive) |
| CN(C)CCCn1c(=O)n(Cc2ccccc2)c(=O)c2c3c(sc21)CCCCC3 | -52.1% (active) |
| CCc1cc(C(=O)c2ccc(OC)cc2)c(NC(=O)CN2CCN(C)CC2)s1 | -7.92% (inactive) |
| CC(C)NC(=O)C1(C)CCCCN1Cc1cccc(C(F)(F)F)c1 (stereo unspecified) | 0% (inactive) |
| C=CCn1nc(C(=O)OCC)cc1-c1sc(NC(=O)c2ccccc2)nc1C | 26.8% (inactive) |
| CC(C)NC(=O)C1(C)CCCCCN1C(=O)c1ccc(-c2ccccc2)cc1 (stereo unspecified) | 15.2% (inactive) |
| Cc1ccc2c(c1)C1CN(C)CCC1N2C(=O)c1ccccc1NS(=O)(=O)c1ccc(F)cc1C (stereo unspecified) | -23.3% (inactive) |
| O=[N+]([O-])/C=C/c1ccc2c(ccn2Cc2ccccc2)c1 | -54.4% (active) |
| COc1ccc(NC(=O)CSc2nnnn2-c2cccc(OC)c2)cc1 | 26.1% (inactive) |
| COC(=O)C1(C(=O)OC)C/C=C\CN(S(=O)(=O)c2ccccc2[N+](=O)[O-])CCC1 | 25.7% (inactive) |

| Compound | max response, negative = inhibition |
| --- | --- |
| COc1cccc(NC(=O)C2(C)CCN2Cc2ccccc2Cl)c1 (stereo unspecified) | 9.45% (inactive) |
| CCOc1ccc(CCN2C(=O)C(=O)N([C@@H](Cc3ccc(O)cc3)CN3CCC[C@H]3CN3C(=O)C(=O)NC[C@@H]3CC(C)C)C[C@@H]2Cc2ccccc2)cc1 | -23.4% (inactive) |
| Cc1cn([C@H]2C[C@H](O)[C@@H](CNC(=O)[C@H](N)Cc3cccnc3)O2)c(=O)[nH]c1=O | 22.6% (inactive) |
| CCCCN1C[C@H](c2ccc(Br)cc2)[C@@H](CC(=O)Nc2ccc(Br)cc2)C1=O | 24.8% (inactive) |
| CCOc1ccccc1OCC(=O)Nc1ccccc1C(=O)NC1CC1 | 2% (inactive) |
| CCC(c1nnnn1-c1ccc2c(c1)OCCO2)N1CCN(c2ccc(C(F)(F)F)cn2)CC1 (stereo unspecified) | 4.77% (inactive) |
| COC(=O)c1ccc2nc(-c3ccc(Cl)cc3)c(Cc3cccc(F)c3)n2c1 | 88.8% (inactive) |
| COc1ccc(/C=N/NC(=O)CNC(=O)c2ccc(S(=O)(=O)N3CCCC3)cc2)c(OC)c1 | -0.269% (inactive) |
| CN1CCC[C@@H]1CCO[C@](C)(c1ccccc1)c1ccc(Cl)cc1 | -107% (active) |
| CCc1ccc([C@@H]2CC(=O)[C@@H]3CN(S(=O)(=O)c4ccc(C)cc4)[C@H](c4ccc(Cl)cc4)C[C@@H]3N2S(=O)(=O)c2ccc(C)cc2)cc1 | 0% (inactive) |
| CCN1C(=O)[C@H]2[C@@H](c3ccccc3)N[C@]3(CCCN(Cc4ccc(C)cc4)C3=O)[C@H]2C1=O | -7.93% (inactive) |
| CCOc1cc(CNCc2ccccn2)ccc1OCC(=O)NC(C)(C)C | -58.7% (active) |
| COc1ccccc1C1=CC(=O)C[C@H](c2ccc(F)cc2)C1 | -18.2% (inactive) |
| CCC(C)CN1C(=O)CSCC1(C)C(=O)NCc1ccccc1 (stereo unspecified) | 6.99% (inactive) |
| COc1cc2ccc(C(C)=O)c(O)c2cc1OC | -9.5% (inactive) |
| O=C(Nc1cc(S(=O)(=O)Nc2ccc(Cl)cc2)ccc1O)c1ccc(F)cc1F | -59.6% (active) |
| OC(COc1ccccc1)CN1CCN(c2cccc(Cl)c2)CC1 (stereo unspecified) | -51.8% (active) |
| COC(=O)C[C@@H]1C=C[C@@H](NS(=O)(=O)c2cccc(OC)c2)[C@@H](CO)O1 | 3.79% (inactive) |
| Cc1cc(C)cc(C(=O)NC(=S)Nc2ccc3[nH]c(=O)[nH]c3c2)c1 | -10.1% (inactive) |
| N#CC1=C(N)C(C#N)(C#N)[C@H](c2ccsc2)[C@H]2COCC=C12 | -56% (active) |
| CCCC(=O)N1CCC1(C)C(=O)Nc1ccc(-n2cncn2)cc1 (stereo unspecified) | -18.5% (inactive) |
| O=C1OCCOC2CCCc3oc(-c4ccccc4)c1c32 (stereo unspecified) | -1.49% (inactive) |
| O=C(Nc1ccccc1)Oc1cccc2cccnc12 | -27.7% (inactive) |
| Cc1ccccc1NC(=O)Cc1nc(COC(=O)C(C)(C)Oc2ccc(Cl)cc2)cs1 | 24.6% (inactive) |

| Compound | max response, negative = inhibition |
| --- | --- |
| COc1ccc2cc(C3=CC(=O)C[C@H](c4ccc5c(c4)OCO5)C3)ccc2c1 | 6.05% (inactive) |
| O=S1(=O)CC(N2CCN(Cc3ccccc3F)CC2)CN1Cc1cn(Cc2cccc(C(F)(F)F)c2)nn1 (stereo unspecified) | 1.97% (inactive) |
| CCc1nc2c(OCCOc3ccccc3)cccn2c1N(C)C(=O)c1ccccc1F | 14.9% (inactive) |
| CN1CCN(C2Cc3ccc(Cl)cc3Sc3ccc(F)cc32)CC1 (stereo unspecified) | -88% (active) |
| Cc1ccc(NS(=O)(=O)c2ccc(N/N=C/c3ccccc3OCC(=O)O)c([N+](=O)[O-])c2)c(C)c1 | -17% (inactive) |
| CCCCN(Cc1ccccc1)C(=O)C1CCN(Cc2sccc2C)CC1 | -66.6% (active) |
| COC(=O)[C@]12CCCCC=C1N(Cc1ccc3c(c1)OCO3)C(=O)[C@H](CC(=O)NCc1cccs1)C2 | 3.72% (inactive) |
| CCCc1ccc(C(O)c2ncc(-c3cccc(OC)c3)[nH]2)cc1 (stereo unspecified) | 0% (inactive) |
| Fc1ccccc1/C=N/n1c(-c2cccnc2)n[nH]c1=S | -11.6% (inactive) |
| Cc1ccc(NC(=O)N2CCC(O)(c3cccnc3)CC2)cc1 | 1.47% (inactive) |
| COc1ccc(CCC(C)N2CCc3ccccc3C2)cc1 (stereo unspecified) | -112% (active) |
| COc1cccc(NC(=O)C2(C)CCN2C(=O)CCC2CCCC2)c1 (stereo unspecified) | 1.34% (inactive) |
| CCOC(=O)C1(C)CCCN(C(=O)c2cccc(Cl)c2)C1 (stereo unspecified) | -16.8% (inactive) |
| COc1ccc(C(C(=O)NCc2ccccc2)n2c(=O)c(-c3ccccc3)nc3ccccc32)cc1 (stereo unspecified) | -3.74% (inactive) |
| Cc1ccccc1S(=O)(=O)NC(=O)C1(C)CCN1C(=O)C1(c2ccccc2)CCCC1 (stereo unspecified) | 15.6% (inactive) |
| CCCCOCCCNC(=O)c1ccccc1OCC | -16.2% (inactive) |
| CCCCNC(=O)C[C@@H]1C[C@@]2(C(=O)OC)CC(C)(C)CC=C2N(Cc2ccco2)C1=O | 22.3% (inactive) |
| C/C=C(\C)C(=O)NCCN1C2=NC[C@H](Cc3ccc(O)cc3)N2C[C@@H]1Cc1ccc(OC)cc1 | -17.1% (inactive) |
| Cc1ccc2cccc([N+](=O)[O-])c2n1 | 0% (inactive) |
| COc1ccccc1-c1cc2nc(NCc3cccc(Cl)c3)ccn2n1 | 7.72% (inactive) |
| COc1cc(C=C(OC(C)=O)c2ccc3c(c2)OCO3)cc(OC)c1OC | 24.2% (inactive) |
| CCc1ccccc1NC(=S)N(CCN1CCCCCC1)Cc1ccco1 | -28.8% (inactive) |
| O=C(c1ccc(-c2ccccc2)cc1)C1CCCN(C(=O)c2cncs2)C1 (stereo unspecified) | -57.7% (active) |
